Source: PubChem BioAssay (NCI)
The panel holds about 83,000 compounds, 20% with a hit somewhere; the sample as a whole holds those more often.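 Percent growth is the endpoint: 0 to 100 indicates growth inhibition (40 means 60% inhibition), 0 means no net growth, and negative values indicate cell death.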 Active and inactive are the calls of the source. How the source made its calls: active means growth percent below 10; inactive means the rest.

tested on: HL-60(TB) leukemia; test: NCI-60 one-dose screen, 48 h (100 = growth as untreated, 0 = no growth, -100 = all killed); settings: 10 µM unless noted

Compound | growth
O=C1Nc2cc(Cl)ccc2/C1=C\c1c(-c2ccc(F)cc2)nc2ccccn12 | -46% (active)
O=C(c1ccccc1)c1ccc(C2CCCCC2)cc1 | 101% (inactive)
CC(=O)Oc1ccc(C(OC(C)=O)OC(C)=O)cc1 | 90.3% (inactive)
COc1ccc(NC(=O)c2sc3nc(C)c(C(C)=O)cc3c2N)cc1 | 94% (inactive)
Cc1cc(C)c2nc3nc(C)cc(C)c3c(N)c2c1 | 45.8% (inactive)
Cc1ccc(-c2nc(C(Cl)Cl)n3nc(-c4ccccc4)cc3n2)cc1 | 61.3% (inactive)
COc1ccc(NC(=O)c2ccc(C(=O)Nc3ccc(OC)cc3OC)cc2)c(OC)c1 | 88.5% (inactive)
C=C1C(=O)O[C@H]2[C@H]1CC/C(COC(=O)NCc1ccc(Cn3c(=O)sn(CCCl)c3=O)cc1)=C\CC[C@@]1(C)O[C@@H]21 | -21.4% (active)
COc1cccc(N2CCN(c3cccc(C)n3)CC2)c1 | 100% (inactive)
CC(=O)O[C@H]1[C@@H]2OC(=O)C(CSc3ccccc3)[C@@H]2C[C@H]2O[C@]2(C)CC/C=C(\C)CCC[C@@H]1C (stereo not given in full) | 25.8% (inactive)
[2H]C([2H])([2H])Oc1cccc(/C=C/C(=O)/C=C(/C=C/c2cccc(OC([2H])([2H])[2H])c2OC([2H])([2H])[2H])OB(F)F)c1OC([2H])([2H])[2H] | 60% (inactive)
COc1ccc2c(c1)sc1nc(-c3ccccc3)c(-c3cccc4ccccc34)n12 | 6.59% (active)
CNC(=O)c1cc(Oc2ccc(NC(=O)Nc3ccc(Cl)c(C(C)(C)C)c3)c(F)c2)ccn1 | 46.7% (inactive)
COc1ccccc1NS(=O)(=O)c1cccc(C(=O)Nc2ccc(Br)cc2)c1 | 29.4% (inactive)
O=C1Nc2cc(-c3ccc(O)cc3)ccc2/C1=C/c1ccc[nH]1 | -8.12% (active)
Cc1cc(N2CCN(c3ccnc4cc(Cl)ccc34)CC2)nc(NC2CCCCC2)n1 | -54.1% (active)
COc1cccc(Cc2nn3cc(-c4ccccc4)nc3s2)c1 | 69.9% (inactive)
COc1ccc(OC)c(/C=C/c2nc(SCc3ccccc3)n(-c3ccc(Cl)cc3)n2)c1 | 1.31% (active)
COc1ccc(Oc2ccc(/C=C/C(=O)c3ccc(OC)c(OC)c3)cc2)cc1 | -61.4% (active)
OCc1cnccc1NCCCOc1ccccc1 | 89.4% (inactive)

Compound | growth
Nc1ccc2cc3ccc(N)cc3nc2c1 | 110% (inactive)
COc1cc(-c2ccc[nH]2)[nH]c1/C=C1\N=C(C)C(CC(=O)OCC(C)(C)C)=C1C | -44.5% (active)
O=[N+]([O-])/C(=C\c1ccco1)c1ccccc1Cl | 81.6% (inactive)
O=C1C(Cl)=C(Cl)C(Cl)(Cl)C(Cl)C1(Cl)Cl (stereo not given) | 77.7% (inactive)
CCOc1ccc(-c2cc(C3(S(=O)(=O)c4ccc(C)cc4)CC=CC3)on2)cc1 | 75.1% (inactive)
CCN1C(=O)N(CC)C2C1NN=c1s/c(=C\c3ccc(F)cc3)c(=O)n12 (stereo not given) | -47% (active)
COc1cc(-c2nc(-c3nc4cc(C(=O)c5ccccc5)ccc4[nH]3)cc3c2[nH]c2ccccc23)cc(OC)c1OC | 89.7% (inactive)
O=C(Nc1ccc(CN2CCOCC2)c(C(F)(F)F)c1)c1nc2ccc3[nH]ncc3c2c2c1CCCC2 | 98.1% (inactive)
Cc1c2cc[nH]c(=O)c2c(C)c2c1[nH]c1ccc(OC(=O)c3ccccc3)cc12 | 51.3% (inactive)
N#CC1=C(N)Oc2c(ccc3ccccc23)C1c1cc2ccccc2n2nnnc12 (stereo not given) | -32.7% (active)
CC(C)[C@H]1CCC2=C3CC[C@]45OC(=O)[C@@]6(CCC(C)(C)C[C@H]64)CC[C@@]5(C)[C@]3(C)CC[C@@]21C | 3.99% [100 µM] (active)
O=C(O)CS(=O)c1ccc(Cl)cc1 (stereo not given) | 86.2% (inactive)
CCC(=O)Nc1ccc(-c2nc(-c3cccc(OC)c3)c(-c3ccnc(Br)c3)[nH]2)cc1 | 49.5% (inactive)
N#Cc1c(Nc2ccc(F)cc2)n[nH]c1-c1cccs1 | 95.3% (inactive)
COc1cc(C=Nc2oc(-c3ccccc3)c(-c3ccccc3)c2C#N)cc(CN2CCCC2)c1O | 102% (inactive)
O=S(=O)(NCl)c1ccccc1 | 99.8% (inactive)
O=S(=O)(Oc1ccc(Br)cc1)c1ccc(Cl)cc1 | 85.3% (inactive)
OCCN1CCOCC1 | 121% (inactive)
Cc1ccc(NC(=O)c2[nH]c(SCCN(C)C)nc2-c2ccc(F)cc2)cc1C#Cc1cnc2cccnn12 | -54.9% (active)
c1csc(-c2cc(-c3cc(-c4cccs4)[nH]n3)n[nH]2)c1 | 87.1% (inactive)
